Reference: PubChem BioAssay (NCATS)
Results filed as inconclusive are left out. Activity calls are given as the source filed them. Calls follow the shape of the dose curve; as a rule, active = well fitted inhibition curve with a large enough effect; inconclusive = small, poorly fitted or top-dose-only effect; inactive = flat fitted curve, though single readings scatter.

These compounds were tested against Aldehyde dehydrogenase, mitochondrial (Homo sapiens) (UniProt P05091) (assay: qHTS for Inhibitors of the Aldehyde Dehydrogenase Family (ALDH2) Primary screen (AID 2061308; also: nearly all actives have a fitted effect of over 55% in size;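 as to activity change, negative = inhibition: plate controls were vehicle for no effect and reference inhibitor for full effect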)). Settings: ALDH2 enzyme inhibition qHTS, 1536-well; series mostly up to 56 µM; activity change, negative = inhibition: at the top concentration.
Potency is read from the fitted curve at half-maximal effect.

Compound	Potency	activity change, negative = inhibition
O=C1Nc2ccccc2/C1=C/c1cc(Cl)c(O)c(Cl)c1	inactive	
CN(CCc1ccco1)c1ncnc2ccc(-c3ccc4c(c3)OCO4)cc12		-7.61% (inactive)
Cc1cc(C)nc(NC(=S)N2CCN(c3cc(Cl)cc(Cl)n3)CC2)c1		-1.64% (inactive)
COc1ccc(NC(=O)c2[nH]c(C)c(C(C)=O)c2C)cc1S(=O)(=O)Nc1ccc(C#N)cc1		-5.54% (inactive)
NCCCC[C@H](N)C(=O)Nc1ccc(Cl)cc1C(=O)c1ccc[nH]1		-17.9% (inactive)
O=C(O)c1ccc(O)c2ncc(-c3cccc(N4CCOCC4)c3)cc12		2.15% (inactive)
O=[N+]([O-])c1cccc(CNc2ccc(S(=O)(=O)Nc3nccs3)cc2)c1O		2.17% (inactive)
O=C1Nc2cc(Cl)ccc2Nc2cscc21	14.1 µM (active)	
OCc1cn(Cc2ccc(O)c3ncccc23)cn1		8.59% (inactive)
COc1ccc(C2Nc3ccccc3C(=O)N2CCCN(C)C)cc1COc1c(C)cc(NC(C)=O)cc1C (configuration not stated)		12.2% (inactive)
CC(C)Oc1cccc(-c2csc(N3CCC(C(N)=O)CC3)n2)c1		6.28% [at 171 µM] (inactive)
Fc1ccc(NC(=S)Nc2nnc(-c3ccncc3)s2)cc1C(F)(F)F		5.24% (inactive)
FC(F)(F)c1cccc(-c2ccc(CNc3nc(-c4ccccc4C(F)(F)F)nc4ccccc34)cc2)c1		-19.7% (inactive)
Cc1ccc(CNc2ccccc2C(=O)Nc2nc(-c3ccccc3)cs2)cc1		-1.39% (inactive)
O=C(CSc1ccccc1)Nc1nnc(COc2ccc(Cl)cc2)s1		-13.4% (inactive)
O=C(CNC(=O)c1ccc(Cl)c(C(F)(F)F)c1)OC(C(=O)Nc1cc(C(F)(F)F)ccc1Cl)c1ccccc1 (configuration not stated)		0.652% (inactive)
O=C(Nc1ccc(S(=O)(=O)Nc2nccs2)cc1)C1CCC2(CCC2)CC1		9.76% (inactive)
